Most compounds without a hit are left out; they make up all but 2.2% or so of the library.
KLF5 inhibitor – inhibitors of KLF5 expression; DLD-1 KLF5 promoter-luciferase reporter, luminescence; inhibition, % at 5 µM; actives 0.23% (n = 290,000);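 active = inhibition above a per-plate limit of that plate's mean compound inhibition plus 3 SD, cut at about 60% in these data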;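 also: 0% = DMSO wells and 100% = LY294002 at 200 µM; higher means less KLF5 promoter-driven luciferase light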
aSyn 5UTR inh – 5' untranslated region of α-synuclein, MLPCN primary screen | AID 1813 | actives 0.82% (n = 300,000) | inhibition, % (tested at 7.5 µM) | alpha-synuclein 5'UTR reporter, inhibitor activity; in the data active = inhibition above about 60%; inconclusive = no clear call, values can overlap the other calls;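 also: H4 neuroglioblastoma cells stably carrying SNCA 5'UTR luciferase fusion; 0% = DMSO wells and 100% = positive control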
APP 5UTR inh – APP translation inhibition. actives 0.82% (n = 190,000). SH-SY5Y APP 5'UTR-luciferase reporter, luminescence. inhibition, % at 2 µM. AID 1285;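 active = inhibition above a set limit, derived from the sample mean plus 3 SD, cut at about 45% in these data; inconclusive = one replicate passes the limit while the other fails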
IEC-6 cytotox – counter-screen for KLF5 inhibitors: cytotoxicity in IEC-6 cells; IEC-6 cytotoxicity, luminescence viability; inhibition, % at 5 µM; actives 0.78% (n = 290,000);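 also: 0% = plate median of test compound wells and 100% = cytotoxic reference compound wells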
Ba/F3 V617F tox – loss of viability in JAK2V617F-driven Ba/F3 cells. Ba/F3 EpoR-JAK2V617F viability, ATP luminescence. inhibition, % at 5.6 µM. actives 1.1% (n = 220,000). AID 1446;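 active = inhibition above the campaign mean plus 3 SD over all tested compounds, cut at about 24% in these data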;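 also: cytokine-independent growth of Ba/F3 cells driven by EpoR plus mutant JAK2; 0% = DMSO-treated cells and 100% = JAK inhibitor I control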
BaF3 tox – counter-screen for JAK2V617F inhibitors: parental Ba/F3 viability inhibitors. AID 1486. inhibition, % at 5.6 µM. CellTiter-Glo ATP luminescence. actives 1.1% (n = 220,000);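 active = inhibition above a per-campaign cutoff, the mean inhibition of all tested compounds plus 3 SD, cut at about 27% in these data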;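 also: 0% = DMSO wells and 100% = JAK Inhibitor I control wells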
IEC-6 tox confirm – IEC-6 cytotoxicity, confirmation assay; inhibition, % at 5 µM; IEC-6 rat intestinal epithelial viability, luminescence; actives 63% (n = 1,900); shares compounds with IEC-6 cytotox;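 also: 0% = vehicle and 100% = reference cytotoxic drug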
Starred values were filed as active, the others as inactive; u = inconclusive; x = not tested or not shown. Rule as the data show it, unless noted: active = inhibition above about 22%; inactive = the rest.

SMILES | KLF5 inhibitor | aSyn 5UTR inh | APP 5UTR inh | IEC-6 cytotox | Ba/F3 V617F tox | BaF3 tox | IEC-6 tox confirm
CCCOc1ccc(C(=O)NNC(=S)NC(=O)c2ccccc2)cc1 | 19 | 80* | x | 37* | x | x | 18
COc1ccc(Nc2oc(COc3cccc(C)c3)nc2C#N)cc1 | -44 | 29 | -4 | 5 | 1 | 6 | x
CC(=O)c1ccc(NC(=O)c2ccc([N+](=O)[O-])o2)cc1 | -19 | -355 | x | 32* | x | x | 11
COc1cccc(-n2nc(C(N)=O)c(O)cc2=O)c1 | -18 | 5 | -3 | -1 | 1 | 3 | x
CCOC(=O)Nc1ccc2nc(N3CCCCCC3)sc2c1 | -24 | -313 | x | 67* | 78* | 67* | 60*
COc1ccc(C(=O)Nc2cccc3c2CCCC3)cc1 | -9 | -132 | x | 24* | x | x | 22
CCOC(=O)/C=C/C(=O)Nc1ccc(Oc2ccccc2)cc1 | 3 | -20 | 23 | 3 | -1 | 10 | x
C/C(=N\NC(=O)c1cc(C)nc2ccccc12)c1ccncc1 | 38 | -12 | x | 42* | x | x | -4
CCN(CC)c1ccc(/C=N/NC(=O)c2cnccn2)cc1 | 7 | -85 | 74* | 43* | 78* | 74* | 56*
CCC1=Nc2cc(C(=O)NCc3cccnc3)ccc2Sc2ccc(C)cc21 | 29 | 20 | x | 67* | 72* | 44* | 56*
C/C(=N\NC(=O)c1cc(-c2cccc(OC(C)C)c2)nc2ccccc12)c1cccnc1 | -28 | 17 | x | -3 | x | x | x
CC(=O)Nc1ccc(N2CCc3c(C)c(C#N)c4nc5ccccc5n4c32)cc1 | -26 | -4 | 36 | 5 | -2 | 7 | x
Cn1cccc1/C=C1\SC(=Nc2ccccc2)NC1=O | 39 | 46 | x | 68* | 76* | 72* | 57*
O=C(O)c1ccc(N/N=C/c2cccc(C(F)(F)F)c2)cc1 | -138 | -99 | x | 32* | x | x | 37*
CCc1c(C)[nH]n(-c2nc(-c3ccccc3)cs2)c1=O | -43 | -21 | -34 | 2 | -4 | 3 | x
O=C(CSc1cccc2cccnc12)Nc1cc(C(=O)O)cc(C(=O)O)c1 | -1 | -8 | x | 5 | x | x | x
CCCCNc1ncnc2c1cnn2-c1ccccc1 | -42 | -260 | -102 | 38* | 64* | 66* | 29*
Cc1cc(NCc2ccccn2)n2ncc(-c3ccccc3)c2n1 | -41 | -155 | x | 84* | 0 | 6 | 31*
CCOC(=O)Nc1nc(-c2ccccc2)c(C(=O)c2ccc(Cl)cc2)s1 | 59 | 114* | 94* | 86* | 73* | 77* | 57*
O=C(NCc1cccnc1)c1ccc(NC(=O)c2ccc(Br)cc2)cc1 | -29 | 17 | x | 89* | x | x | 43*
COc1ccc(NC(=O)C(=O)c2cn(CC(=O)N3CCCC3)c3ccccc23)cc1 | 59 | 105* | x | 93* | x | x | 66*
COc1ccc(N2CCN(CCCn3c(=S)[nH]c4ccccc4c3=O)CC2)cc1 | 4 | -6 | x | 43* | x | x | 13
Cc1ccc(-n2nnnc2-c2cnc3cc4c(cc3c2C)OCO4)cc1 | -9 | 26 | 6 | -2 | -5 | 2 | x
O=C1CC(c2ccccc2)CC(O)=C1C=NCc1ccccc1Cl (stereo not given) | 51 | -6 | 61* | 31* | 43* | 29* | 30*
Oc1ccc(/C=N/N=C/c2ccc(O)c(O)c2)cc1O | -24 | -25 | x | 4 | x | x | x
SMILES | KLF5 inhibitor | aSyn 5UTR inh | APP 5UTR inh | IEC-6 cytotox | Ba/F3 V617F tox | BaF3 tox | IEC-6 tox confirm
Cc1ccc(C(NC(=O)Nc2ccccn2)C(Cl)(Cl)Cl)cc1F (stereo not given) | 17 | 7 | x | -3 | x | x | x
CCc1nnc(NC(=O)C(NC(=O)c2ccccc2Cl)C(C)C)s1 (stereo not given) | 14 | 8 | 10 | -2 | 0 | 1 | x
CCOC(=O)c1[nH]c(C)c(C(=O)Nc2ccc(C)cc2C)c1C | 38 | -28 | 70* | 51* | 59* | 52* | 48*
O=C(Nc1nnc(-c2ccc(F)cc2)o1)c1ccc(S(=O)(=O)N2CCOCC2)cc1 | 59 | 39 | x | 40* | x | x | 13
CCN1CCN(C(c2ccc(C(F)(F)F)cc2)c2ccc3cccnc3c2O)CC1 (stereo not given) | 29 | 25 | x | 15 | x | x | x
CCCN(CCC)CCNC(=O)c1cc2c(-c3ccccc3F)nn(C)c2s1 | -20 | -62 | x | 11 | x | x | x
CCC(C)[C@H](NC(=O)N1CC(=O)Nc2ccccc21)C(=O)N1CCC(C(=O)O)CC1 (stereo not given in full) | 6 | -12 | x | -2 | x | x | x
COc1ccc(N2CCN(CCCNC(=O)C(=O)c3c(C)[nH]c4ccccc34)CC2)cc1 | -26 | -15 | x | 1 | x | x | x
C=CCOc1ccc(C2N3CC4(C)CN2CC(CCC)(C3)C4=O)cc1 (stereo not given) | 7 | x | 0 | -5 | 4 | 1 | x
Cc1[nH]c2ccccc2c1C(C[N+](=O)[O-])c1ccco1 (stereo not given) | 4 | -1 | 14 | -3 | 2 | 7 | x
Cc1nn(Cc2ccccc2Cl)c2sc(C(=O)NC(C)(C)C)cc12 | 6 | 57 | -20 | 2 | -2 | 3 | x
CCOC(=O)c1[nH]c(C)c(C(=O)Nc2ccc(F)cc2)c1C | -43 | 0 | -18 | 1 | -6 | -1 | x
Cc1cccc2c3nc4ccccc4nc3n(CCCN3C(=O)c4ccccc4C3=O)c12 | -158 | 10 | -30 | 10 | 1 | 11 | x
COc1cc(C2c3cc4c(cc3C(OC3OC5COC(c6cccs6)OC5C(O)C3O)C3COC(=O)C23)OCO4)cc(OC)c1O (stereo not given) | 41 | 82* | x | 93* | 98* | 102* | 74*
OCC[n+]1ccc(/C=C/c2c[nH]c3ccccc23)cc1 | 6 | -12 | 16 | 56* | 90* | 84* | 5
Cc1ccc(C(C(=O)NC2CCCC2)N(C(=O)CNC(=O)c2ccco2)c2ccccc2)o1 (stereo not given) | 1 | -7 | x | -2 | x | x | x
Cc1cc(C)c(C(=O)N2CCCC(Nc3ccc(C)c(C)c3)C2)o1 (stereo not given) | -1 | 15 | x | -1 | x | x | x
COCCCNC(=O)Cc1c(C)c2c(cc(C)c3c(C(C)(C)C)coc32)oc1=O | 61 | 28 | x | 84* | x | x | 59*
CC(=O)c1ccc(Nc2c3c(nc4ccccc24)CCCC3)cc1 | -10 | -195 | x | 25* | 2 | -4 | 20
Cc1[nH]nc(Nc2ccc(C(C)C)cc2)c1[N+](=O)[O-] | -172 | -151 | x | 40* | -1 | -2 | 23*
CCOc1ccc(C(=O)NCC(=O)Nc2ncccc2C)cc1OCC | x | 24 | x | x | x | x | x
CCC(C)NC(=O)C1c2ccccc2C(=O)N1Cc1ccc(F)cc1 (stereo not given) | -26 | -4 | x | 0 | x | x | x
COc1cc(O)ccc1/C=N/NC(=O)c1ccc([N+](=O)[O-])cc1 | -2 | 8 | -12 | -7 | -2 | 5 | x

High-throughput results as filed in PubChem.
